Assay outcomes deposited in PubChem by several laboratories.
In the library only some 3.1% were active in any assay of this set; here they are far more common.
BoNT-F LC inh = inhibitors of Botulinum neurotoxin F light chain protease; Multiplex microsphere protease cleavage assay, flow cytometry; inhibition, % at 10 µM; hit rate 0.22% among 360,000; AID 588497; in the data active = inhibition above about 35%, passing the limit was not always enough; inconclusive = no clear call, values can overlap the other calls; note: plate controls were buffer without enzyme for full effect and enzyme alone for no effect
Anthrax LF prot = anthrax lethal factor protease inhibition | P15917 | inhibition, % at 10 µM | multiplex microsphere protease cleavage assay, LF | hit rate 0.12% among 360,000 | AID 588501; note: plate controls were buffer without enzyme for full effect and enzyme alone for no effect
BoNT-A LC inh2 = blocks Botulinum neurotoxin A light chain protease. multiplex microsphere protease substrate cleavage, flow cytometry. hit rate 0.17% among 360,000. inhibition, % at 10 µM; note: plate controls were buffer without enzyme for full effect and enzyme alone for no effect
Bead autofluor = flagged as autofluorescent in microsphere protease counterscreen. fluorescence intensity (no concentration beside the values). AID 624483. compound autofluorescence counterscreen, microsphere flow cytometry; active compounds read high. hit rate 3.1% among 360,000; in the data active = fluorescence intensity above about 16000; inconclusive = no clear call, values can overlap the other calls
SSB-PriA inh = blocks PriA binding to SSB C-terminal tail. hit rate 0.6% among 430,000. AID 1272365. inhibition, % at 33 µM. AlphaScreen SSBct-PriA binding, biotinylated peptide; in the data active = inhibition mostly above about 37%, no sharp cut-off; inactive = mostly below about 20%;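 note: plate controls were negative control peptide for no effect and reference peptide for full effect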
* hit, by the source's call; ? = inconclusive; · = no result given; ! = a repeat was not active. Cut-off read from the data, not from the text of the source, unless noted: active = inhibition above about 30%; inconclusive = no clear call, values can overlap the other calls; inactive = below that.

SMILES	BoNT-F LC inh	Anthrax LF prot	BoNT-A LC inh2	Bead autofluor	SSB-PriA inh
CC(=NNC(=O)c1ccc(Br)o1)c1cc2c(cc1NC(=O)CCC(=O)O)OCO2	·	·	·	·	-4.6
Cn1cc(CC(=O)NCC2CCCN2c2ccccc2)c2ccccc21 (configuration not stated)	·	·	·	·	39.0*
Cc1ccc(SCC(=O)Nc2ccc3ncsc3c2)cc1	·	·	·	·	2.0
O=C(CCc1cccc(Oc2ccc(F)cc2)c1)N1Cc2cnc(N3CCOCC3)nc2C1	·	·	·	·	6.0
O=C(CSC1=Nc2cccnc2Nc2ccccc21)N1CCN(c2ccccc2)CC1	·	·	·	·	38.0*
CC(C)(C)c1ccc(-c2nc3c(C#N)c(-c4ccc5c(c4)OCO5)ccn3n2)cc1	-3.8	0.1	-0.8	20531*	-12.3
O=C(Nc1ccccc1C(=O)O)c1cccc(NC(=O)c2ccc(Br)o2)c1	11.2	-2.7	0.1	2174	3.4
COc1ccc(-c2nc(C#N)c(N3CCc4ccccc4C3)o2)cc1OC	-5.0	-7.1	-2.4	17078*	29.6
O=C(Nc1ccc(N2CCOCC2)nc1)c1ccc(F)cc1	-1.4	-1.2	0.5	22364*	-5.4
Nc1nsnc1N	·	·	·	·	-12.0
O=C(Nc1ccncc1)c1cn(-c2ccccc2)nc1-c1cccs1	-21.3	-1.6	-1.4	?	-5.5
O=C(Nc1ccc(S(=O)(=O)N2CCc3ccccc3C2)cc1)C1CCCO1 (configuration not stated)	-10.5	-3.6	-0.9	11273	3.4
O=C(Nc1ccc(F)cc1F)c1cc(Cl)cc(Cl)c1	·	·	·	·	-7.0
COCCNC(=O)c1cc2cc(Br)cc(Br)c2oc1=O	-2.5	-4.3	-0.2	4462	-10.1
CCOC(=O)/C(=C/c1c[nH]c2ccccc12)NC(C)=O	4.2	-1.8	1.5	19612*	11.1
COc1cccc(OC(C)c2ccnc3nc(/N=C/N(C)C)nn23)c1 (configuration not stated)	21.3	-25.4	20.4	11473	·
CCCCNC(=O)c1ccc(S(=O)(=O)c2ccc(Cl)cc2)c(NC(C)=O)c1	8.0	2.5	6.2	21746*	-9.9
COc1ccc(NC(=O)C2CCN(S(=O)(=O)c3ccc(C)cc3)CC2)cc1OC	-7.0	0.0	-4.5	25551*	-9.9
CCc1ccc(N2CC(C(=O)Nc3ccc(OC)c(S(=O)(=O)N4CCOCC4)c3)CC2=O)cc1 (configuration not stated)	-0.6	-8.0	-0.4	3577	·
Cc1cccc2cc(CN(Cc3ccco3)C(=O)c3ccncc3)c(=O)[nH]c12	·	·	·	·	-1.9
Cn1cccc1C(CNS(=O)(=O)Cc1ccc(F)cc1)N1CCCC1 (configuration not stated)	·	·	·	·	-9.0
CC(C)NC(=O)NC1(C)CCS(=O)(=O)C1 (configuration not stated)	·	·	·	·	-8.0
CC(=O)Nc1ccc(S(=O)(=O)NCCc2ccc(S(N)(=O)=O)cc2)cc1	5.9	-3.8	0.2	6434	-15.1
O=C(c1cc(C2CC2)nc2ccccc12)N1N=C(C(F)F)CC1(O)C(F)F (configuration not stated)	2.3	-9.8	3.2	18689*	-5.2
COc1ccc(C(CCN2CCCC(C)C2)c2c(OC)cc(OC)c3c(-c4ccccc4)cc(=O)oc23)cc1 (configuration not stated)	-9.3	5.6	-0.7	4436	18.8
SMILES	BoNT-F LC inh	Anthrax LF prot	BoNT-A LC inh2	Bead autofluor	SSB-PriA inh
CCn1c(SCC(=O)Nc2nccs2)nnc1-c1cccnc1	-3.9	-0.1	2.8	?	-13.9
c1ccc(OCCn2cnc3ccccc32)cc1	24.6	-4.1	?	17262*	-7.0
Cc1cc(N2C(=O)C3C4c5ccccc5C(c5ccccc54)C3C2=O)no1 (configuration not stated)	2.9	-3.4	2.3	21886*	-6.7
CCOC(=O)Cn1c(CN(Cc2ccccc2)Cc2ccccc2)nc2c1c(=O)n(C)c(=O)n2C	4.3	-9.1	2.6	20766*	-2.0
Cc1c(NC(C)c2cc(Cl)ccc2O)c(=O)n(-c2ccccc2)n1C (configuration not stated)	5.2	2.4	0.2	2318	0.9
CCN(CC)S(=O)(=O)c1ccc(C(=O)Nc2nnc(Cc3cccs3)o2)cc1	·	·	·	·	40.6
COc1ccc(C(=O)C[n+]2cc(Br)cc3ccccc32)cc1[N+](=O)[O-]	51.6*	22.3	116.5*	6163	7.1
CCCCC(=O)Nc1ccc(C(=O)NNC(=O)CCCOc2ccc(Cl)cc2Cl)cc1	-0.4	1.7	0.6	9730	-11.1
COc1ccc(N(C)c2nnc(-c3ccc(NC(=O)C(=O)NCc4ccco4)cc3)s2)cc1	·	·	·	·	-3.0
CS(=O)(=O)N1CCN(c2nc3c(C(F)(F)F)cccc3s2)CC1	·	·	·	·	-10.0
O=C(c1ccc([N+](=O)[O-])cc1)N(Cc1ccc(Cl)cc1Cl)N1C(=O)CCCC1=O	4.8	-5.6	2.2	22479*	-3.4
CCOC(=O)c1[nH]c(C)c(C(=O)N2CCN(c3ccc(F)cc3)CC2)c1C	2.0	-2.5	3.8	21567*	14.4
Cc1cc(Cl)ccc1NC(=O)C(C)Oc1ccc(Cl)cc1C (configuration not stated)	·	·	·	·	-12.0
COC(=O)[C@H](Cc1ccccc1)N(C)S(=O)(=O)c1cccc(S(=O)(=O)N(C)[C@@H](Cc2ccccc2)C(=O)OC)c1	-2.4	-8.0	0.3	2787	6.0
CS(=O)(=O)N1CCCC1C(=O)Nc1cccc(-c2nc3ccccc3o2)c1 (configuration not stated)	·	·	·	·	-6.0
COCCCNC(=O)c1ccc(C(=O)NCCCOC)cc1	-2.2	2.0	0.1	22526*	-9.5
NC(=O)CSc1nnc(COc2ccccc2)n1C1CCCCC1	-0.9	1.3	1.5	19126*	-5.9
c1ccc(-c2oc3ncnc(NCCCN4CCOCC4)c3c2-c2ccccc2)cc1	-6.5	-3.5	-3.4	26085*	11.0
COc1ccc(-n2ncc3c(NCc4ccco4)ncnc32)cc1	-3.8	-0.4	-1.4	11032	-9.9
O=C(NCCc1ccccn1)C1CC(=O)N(Cc2ccccc2Cl)C1 (configuration not stated)	0.2	-1.7	?	19830*	-9.4
CCS(=O)(=O)N1CCCc2cc(NC(=O)Cc3ccc(-c4ccccc4)cc3)ccc21	·	·	·	·	-18.0
CCn1cc(NC(=O)Nc2ccc(OC(F)F)cc2)c2ccccc21	·	·	·	·	40.0*
Cc1cc(C=C2C(=O)N(C)C(=S)N(C)C2=O)c(C)n1C1CCCC1	27.4	37.9*	53.7*	4034	-3.0
COc1ccc(OC)c(Nc2nc(CC(=O)NCc3cccnc3)cs2)c1	·	·	·	·	11.0
Cc1cccc(C)c1NC(=O)CSc1nc2ccccc2c(=O)[nH]1	-1.3	-0.3	?	22821*	1.7
SMILES	BoNT-F LC inh	Anthrax LF prot	BoNT-A LC inh2	Bead autofluor	SSB-PriA inh
Cc1ccc2sc(N(Cc3ccccn3)C(=O)Cc3cccs3)nc2c1C	·	·	·	·	-4.0
O=C(Nc1nc2cc([N+](=O)[O-])ccc2s1)c1ccc(S(=O)(=O)N2CCCCCC2)cc1	·	·	·	·	2.0
OCC(CO)(CO)N=Cc1c(O)ccc2ccccc12	2.1	0.1	0.3	16546*	5.3
CCSc1nc2ccccc2n1C(=O)c1ccc(S(=O)(=O)N2CCCCCC2)cc1	0.3	-0.9	0.6	1997	0.0
COCCn1nnn(-c2ccc(NC(=O)CCS(=O)(=O)c3ccccc3)cc2)c1=O	·	·	·	·	-6.0
CCSc1nc2sc3c(c2c(=O)n1-c1ccccc1C)CCN(C)C3	4.8	13.0	16.2	4927	-1.8
CC(=NNc1ncnc2sc(C)c(C)c12)c1ccccn1	·	·	·	·	13.5
C/C(=N/NC(=S)NCc1ccco1)c1cccc([N+](=O)[O-])c1	·	·	·	·	66.0*
CC1CN(S(=O)(=O)c2ccccc2)CC(C)O1 (configuration not stated)	0.4	0.4	?	23507*	-3.8
CC(C)(C)c1ccc(C(=O)Nc2ccc(CN3CCS(=O)(=O)CC3)cc2)cc1	?	-9.6	-5.0	?	-6.6
CC1CCCCN1C(=O)CSc1nc2cc3c(cc2c(=O)n1Cc1ccc2c(c1)OCO2)OCO3 (configuration not stated)	0.9	1.3	?	21942*	-8.5
COC(=O)C1=C(C)n2nnnc2NC1c1cc2ccccc2o1 (configuration not stated)	9.2	-7.1	?	17991*	0.2
CC(C)C(=O)N1CCN(c2nc(-c3ccc(Cl)cc3)cs2)CC1	-4.3	1.6	-0.9	2506	8.2
COc1cccc(-n2ccn(Cc3ccccc3C)c(=O)c2=O)c1	·	·	·	·	-4.0
